# From the supplement of paper PMC6331611
# ± gives the standard deviation of the averaged measurements. In all, about 1,600 compounds were measured (“normalized intracellular growth (luminescence, IQM-normalized) in RAW264.7 macrophages”: median about 1, lowest 2% from about 0.43 on). Shown is part of a subset that was picked to be rich in the lowest values.
# System: Salmonella enterica serovar Typhimurium SL1344
# Assay: normalized intracellular growth (luminescence, IQM-normalized) in RAW264.7 macrophages (fraction of plate interquartile mean); higher = more bacterial growth (less inhibition)
# Conditions: 10 µM
SMILES,normalized intracellular growth (time point: T3 (3 h)),normalized intracellular growth (time point: Tfinal (~6 h))
O=S(=O)(O)CCCS(=O)(=O)O,1.01 ± 0.095,0.9 ± 0.34
CCCCC(=O)N(Cc1ccc(-c2ccccc2-c2nnn[nH]2)cc1)[C@H](C(=O)O)C(C)C,0.881 ± 0.033,0.239 ± 0.016
O=C(CCCN1CCC(O)(c2ccc(Cl)cc2)CC1)c1ccc(F)cc1,0.957 ± 0.056,1 ± 0.085
Cn1nnnc1SCC1=C(C(=O)O)N2C(=O)[C@@H](NC(=O)[C@H](OC=O)c3ccccc3)[C@H]2SC1,0.866 ± 0.094,0.979 ± 0.024
FC(F)(F)C(Cl)Br (stereo not drawn),1 ± 0.049,1.08 ± 0.18
Nc1nccs1,1.03 ± 0.072,0.911 ± 0.12
O=C(O)c1cn(-c2ccc(F)cc2)c2cc(N3CCNCC3)c(F)cc2c1=O,1.1 ± 0.081,0.00781 ± 0.0016
OC[C@H]1O[C@H](O[C@]2(CCl)O[C@H](CCl)[C@@H](O)[C@@H]2O)[C@H](O)[C@@H](O)[C@H]1Cl,0.91 ± 0.095,0.0259 ± 0.0051
CCOC(=S)SSC(=S)OCC,0.994 ± 0.036,0.924 ± 0.067
N[C@@H](CCC(=O)N[C@@H](CS)C(=O)NCC(=O)O)C(=O)O,1.1 ± 0.056,0.832 ± 0.11
O=c1cc[nH]c(=O)[nH]1,0.935 ± 0.09,0.9 ± 0.052
O=C1/C(=C/c2cccs2)CCC/C1=C\c1cccs1,0.973 ± 0.059,1.06 ± 0.036
CC(=O)NCCCCCC(=O)O,0.997 ± 0.019,1.02 ± 0.17
O=C(O)CN1C(=O)c2cccc3cccc(c23)C1=O,0.914 ± 0.099,1.05 ± 0.096
Cc1nccnc1N1CCCCC1,1.09 ± 0.057,0.933 ± 0.023
NC[C@H]1O[C@H](O[C@H]2[C@H](O)[C@@H](O[C@H]3O[C@H](CO)[C@@H](O)[C@H](N)[C@H]3O)[C@H](N)C[C@@H]2N)[C@H](N)[C@@H](O)[C@@H]1O,0.81 ± 0.012,0.554 ± 0.025
COc1c(N2CCNC(C)C2)c(F)cc2c(=O)c(C(=O)O)cn(C3CC3)c12 (stereo not drawn),1.02 ± 0.13,0.015 ± 0.0035
Cc1cc2nc3c(=O)[nH]c(=O)nc-3n(CC(O)C(O)C(O)COP(=O)(O)O)c2cc1C (stereo not drawn),0.886 ± 0.064,1.08 ± 0.19
CN(C)c1cc(NC(=O)CNC(C)(C)C)c(O)c2c1C[C@H]1C[C@H]3[C@H](N(C)C)C(O)=C(C(N)=O)C(=O)[C@@]3(O)C(O)=C1C2=O,1.01 ± 0.05,1.02 ± 0.18
CSCC[C@H](NC(=O)[C@H](Cc1c[nH]c2ccccc12)NC(=O)CCNC(=O)OC(C)(C)C)C(=O)N[C@@H](CC(=O)O)C(=O)N[C@@H](Cc1ccccc1)C(N)=O,1 ± 0.04,0.827 ± 0.23

SMILES,normalized intracellular growth (time point: T3 (3 h)),normalized intracellular growth (time point: Tfinal (~6 h))
Nc1nc(=O)[nH]cc1F,1.07 ± 0.058,1.28 ± 0.1
CCCc1nc(C(C)(C)O)c(C(=O)OCc2oc(=O)oc2C)n1Cc1ccc(-c2ccccc2-c2nnn[nH]2)cc1,1 ± 0.026,0.855 ± 0.39
Nc1ccn([C@@H]2O[C@H](CO)[C@@H](O)[C@@H]2O)c(=O)n1,0.9664 ± 0.0095,0.997 ± 0.037
O=C(CCCN1CCC(O)(c2ccc(Br)cc2)CC1)c1ccc(F)cc1,0.391 ± 0.23,1.28 ± 0.14
COc1cc2c3cc1Oc1cc(ccc1O)C[C@@H]1c4c(cc(OC)c(O)c4Oc4ccc(cc4)C[C@@H]3N(C)CC2)CC[N+]1(C)C,0.937 ± 0.083,0.976 ± 0.16
CCn1cc(C(=O)O)c(=O)c2cnc(N3CCNCC3)nc21,0.974 ± 0.034,0.533 ± 0.082
CC(=O)Nc1ccc(S(=O)(=O)c2ccc(NC(C)=O)cc2)cc1,1.01 ± 0.04,0.912 ± 0.062
NCCCC(=O)O [gamma-AMINOBUTYRIC ACID],0.9762 ± 0.0094,1.05 ± 0.096
CC(C)(CO)[C@@H](O)C(=O)NCCC(=O)NCCSSCCNC(=O)CCNC(=O)[C@H](O)C(C)(C)CO,0.981 ± 0.048,0.976 ± 0.089
Cc1c2oc3c(C)ccc(C(=O)N[C@@H]4C(=O)N[C@H](C(C)C)C(=O)N5CCC[C@H]5C(=O)N(C)CC(=O)N(C)[C@@H](C(C)C)C(=O)O[C@@H]4C)c3nc-2c(C(=O)N[C@@H]2C(=O)N[C@H](C(C)C)C(=O)N3CCC[C@H]3C(=O)N(C)CC(=O)N(C)[C@@H](C(C)C)C(=O)O[C@@H]2C)c(N)c1=O,0.861 ± 0.057,1.05 ± 0.12
CN(C)c1ccc(O)c2c1C[C@H]1C[C@H]3[C@H](N(C)C)C(O)=C(C(N)=O)C(=O)[C@@]3(O)C(O)=C1C2=O,1.01 ± 0.091,0.33 ± 0.14
Nc1ncnc(Nc2ccc(Cl)cc2)n1,1.1 ± 0.074,0.945 ± 0.42
CC(=O)Nc1ccc(S(=O)(=O)Nc2ccc([N+](=O)[O-])cc2)cc1,0.992 ± 0.038,1.03 ± 0.15
CCCCC(CC)COc1ccc(-c2nc(-c3ccc(OC)cc3)nc(-c3ccc(OCC(CC)CCCC)cc3O)n2)c(O)c1 (stereo not drawn),1.02 ± 0.065,1.1 ± 0.17
COc1ccc(Cc2cnc(N)nc2N)cc1OC,0.784 ± 0.028,0.17 ± 0.021
FCOC(C(F)(F)F)C(F)(F)F,1.01 ± 0.052,0.806 ± 0.18
CC(C)(O/N=C(\C(=O)N[C@@H]1C(=O)N2C(C(=O)[O-])=C(C[n+]3ccccc3)CS[C@H]12)c1csc(N)n1)C(=O)O,0.997 ± 0.078,0.806 ± 0.12
OCc1cccnc1,1.056 ± 0.0048,0.97 ± 0.051
N=C(NCCCCCCNC(=N)NC(=N)Nc1ccc(Cl)cc1)NC(=N)Nc1ccc(Cl)cc1,0.912 ± 0.078,1.15 ± 0.014
